Assay [1] can be described thus: qHTS assay to identify small molecule antagonists of the glucocorticoid receptor (GR) signaling pathway - cell viability counter screen (AID 720693; note: nearly all actives have a fitted effect of over 55% in size). (In qHTS, concentration-response curves come from the screen itself.)
The nature of assay [2]: qHTS assay for identifying genotoxic compounds that show differential cytotoxicity against isogenic chicken DT40 cell lines with known DNA damage response pathways - wild type cell line (AID 743012). Note: nearly all actives have a fitted effect of over 60% in size. Note: potency is the fitted concentration of half-maximal effect. An outline of the steps:
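Wild type DT40, 300 cells/well, ~0.5 h settle at 37 C/5% CO2; compounds in DMSO added by pintool; 40 h at 37 C/5% CO2; CellTiter-Glo, 30 min RT; luminescence.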

Assay [3] in a line: qHTS assay for identifying genotoxic compounds that show differential cytotoxicity against isogenic chicken DT40 cell lines with known DNA damage response pathways - Rad54/Ku70 mutant cell line (AID 743015). Note: nearly all actives have a fitted effect of over 60% in size. Note: potency is the fitted concentration of half-maximal effect.
Assay [4] is described as follows: qHTS assay to identify small molecule antagonists of the androgen receptor (AR) signaling pathway - cell viability counter screen (AID 743033; note: nearly all actives have a fitted effect of over 45% in size).
Assay [5] can be described thus: qHTS assay to identify small molecule antagonists of the androgen receptor (AR) signaling pathway using the MDA cell line - cell viability counter screen (AID 743041; note: nearly all actives have a fitted effect of over 45% in size). An outline of the steps:
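Same-well cytotoxicity was assessed by CellTiter-Fluor in MDA-kb2 AR-luc cells after 16 h of compound treatment under R1881 agonism.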

Assay [6] can be described thus: qHTS assay to identify small molecule antagonists of the thyroid receptor (TR) signaling pathway - cell viability counter screen (AID 743064). Note: nearly all actives have a fitted effect of over 50% in size. Note: potency is the fitted concentration of half-maximal effect. An outline of the steps: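 GH3.TRE-Luc cells, 4 h pre-plating; cpd + T3 1 nM final; 37 °C 23.5 h; CellTiter-Fluor 30 min; fluorescence read.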
Assay [7] can be described thus: qHTS assay to identify small molecule antagonists of the thyroid receptor (TR) signaling pathway (AID 743065). Note: nearly all actives have a fitted effect of over 55% in size. Note: potency is the fitted concentration of half-maximal effect. A digest of the protocol:
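GH3.TRE-Luc rat pituitary cells (two TREs driving luciferase) were dosed with compound, then stimulated with 1 nM T3 (final) for 23.5 h at 37 C. ONE-Glo luminescence was the read-out, with CellTiter-Fluor fluorescence as the cytotoxicity counter-screen.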

The subject of assay [8] is thyroid hormone receptor (rat, GH3 cells). The assay is described as follows: qHTS assay to identify small molecule agonists of the thyroid receptor (TR) signaling pathway (AID 743066; calls by dose curve).
In assay [9] the target is Estrogen receptor (Homo sapiens) (UniProt P03372). The assay is described as follows: qHTS assay to identify small molecule antagonists of the estrogen receptor alpha (ER-alpha) signaling pathway (AID 743069; active = well fitted curve in the direction sought with a large enough effect in the signal ratio in the repeat runs, not every such curve was filed as active; inconclusive = weak or mixed curves, or effect the other way; inactive = no such curve, though single readings can be large or run the other way; the % refers to the signal ratio). An outline of the steps: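 Reporter cells (ER-alpha-bla, HEK293 background) are conditioned overnight in stripped-serum medium (2% charcoal-stripped FBS). Compound and 17beta-estradiol exposure runs 18 hr at 37C, 5% CO2.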
Estrogen receptor (Homo sapiens), sequence (P03372 whole entry, looked up): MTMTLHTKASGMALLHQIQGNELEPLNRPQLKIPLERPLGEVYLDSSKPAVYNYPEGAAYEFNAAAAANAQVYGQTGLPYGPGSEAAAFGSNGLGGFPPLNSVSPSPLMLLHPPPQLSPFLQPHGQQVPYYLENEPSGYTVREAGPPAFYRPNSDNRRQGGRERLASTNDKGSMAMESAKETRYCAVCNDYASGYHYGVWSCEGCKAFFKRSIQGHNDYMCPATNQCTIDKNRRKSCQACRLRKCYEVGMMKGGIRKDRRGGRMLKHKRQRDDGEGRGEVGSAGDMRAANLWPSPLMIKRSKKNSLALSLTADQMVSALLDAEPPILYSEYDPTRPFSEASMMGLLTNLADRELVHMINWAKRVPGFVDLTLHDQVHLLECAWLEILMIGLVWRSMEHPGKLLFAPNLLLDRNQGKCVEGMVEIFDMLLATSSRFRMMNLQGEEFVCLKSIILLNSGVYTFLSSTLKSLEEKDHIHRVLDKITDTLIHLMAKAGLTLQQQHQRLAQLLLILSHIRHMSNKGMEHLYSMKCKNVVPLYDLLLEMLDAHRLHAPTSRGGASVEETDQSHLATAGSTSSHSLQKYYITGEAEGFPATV

Assay [10] has the same target. The assay is described as follows: qHTS assay to identify small molecule agonists of the estrogen receptor alpha (ER-alpha) signaling pathway (AID 743075; calls by dose curve;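 note: HEK293 GripTite cells with ER-alpha and UAS-driven beta-lactamase reporter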; note: potency is the fitted concentration of half-maximal effect).
Assay [11] has the same target. The assay is described as follows: qHTS assay to identify small molecule agonists of the estrogen receptor alpha (ER-alpha) signaling pathway using the BG1 cell line (AID 743079). Note: nearly all actives have a fitted effect of over 20% in size. Note: potency is the fitted concentration of half-maximal effect. Conditions: BG1Luc4E2 cells, ERE-luciferase agonist, 22 h; activation: at 70.3 µM (top of the series) unless noted.
The nature of assay [12]: qHTS assay to identify small molecule antagonists of the estrogen receptor alpha (ER-alpha) signaling pathway using the BG1 cell line (AID 743080; calls by dose curve;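 note: BG1 cells stimulated with 17beta-estradiol alongside compound; nearly all actives have a fitted effect of over 25% in size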). A digest of the protocol:
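Quantitative HTS on the Tox21 10K library: BG1 cells with endogenous ER-alpha and ERE-luciferase reporter, 17beta-estradiol stimulation, 21.5 h compound exposure, luminescence endpoint with parallel fluorescence cytotoxicity counter-read.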

Assay [13] can be described thus: qHTS assay to identify small molecule antagonists of the estrogen receptor alpha (ER-alpha) signaling pathway using the BG1 cell line - cell viability counter screen (AID 743081).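 Note: compound given together with 17beta-estradiol as the ER stimulus; nearly all actives have a fitted effect of over 45% in size.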
Assay [14] concerns the target Aromatase (Homo sapiens) (UniProt P11511). The assay is described as follows: qHTS assay to identify aromatase inhibitors (AID 743083). Note: nearly all actives have a fitted effect of over 55% in size. Note: potency is the fitted concentration of half-maximal effect.
Assay [15] in a line: qHTS assay to identify small molecule antagonists of the estrogen receptor alpha (ER-alpha) signaling pathway - cell viability counter screen (AID 743074; calls by dose curve;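 note: HEK293 cells carrying ER-alpha-UAS-bla reporter stimulated with 17beta-estradiol; nearly all actives have a fitted effect of over 45% in size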).

The structures appear in SMILES notation. Values joined by “and” are separate entries in the source; they are usually repeats but may differ in a detail not shown here. Identical values can stand only once. A structure can be active in one record and inactive in another. Active and inactive are the calls of the source. Unless noted, calls come from the whole dose curve; as a rule, active = well fitted curve in the direction sought with a large enough effect in the repeat runs; inconclusive = weak or mixed curves; inactive = no such curve, though single readings can be large; an effect the other way counts as inactive or inconclusive.

Aromatase (Homo sapiens), sequence (P11511 whole entry, looked up): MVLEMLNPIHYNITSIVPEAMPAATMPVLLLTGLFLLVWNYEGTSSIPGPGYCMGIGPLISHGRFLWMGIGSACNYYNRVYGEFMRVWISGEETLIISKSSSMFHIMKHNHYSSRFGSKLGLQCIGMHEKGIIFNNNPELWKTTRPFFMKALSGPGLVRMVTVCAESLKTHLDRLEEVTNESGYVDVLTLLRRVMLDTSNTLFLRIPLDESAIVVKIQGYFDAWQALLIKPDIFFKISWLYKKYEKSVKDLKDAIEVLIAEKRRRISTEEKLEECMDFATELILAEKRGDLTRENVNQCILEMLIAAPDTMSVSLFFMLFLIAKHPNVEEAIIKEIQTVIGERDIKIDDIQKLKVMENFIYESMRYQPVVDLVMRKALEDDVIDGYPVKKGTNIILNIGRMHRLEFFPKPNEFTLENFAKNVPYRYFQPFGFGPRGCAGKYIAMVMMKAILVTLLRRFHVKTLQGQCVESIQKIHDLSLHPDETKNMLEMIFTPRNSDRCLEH

On to `OCCOCCO`, for which the Potency result in assay [1], in [2], in assay [3], in assay [4], in assay [5] and in assay [6] was “inactive” each time. Also, the Potency result in [7], in [8], in [9], in [10], in assay [11] and in [12] was “inactive” throughout. Further, the Potency entry in [13] and in [14] was “inactive” each time.
Turning to `CC1(C)Cc2cccc(O)c2O1`, the Potency entry in assay [1], in assay [2], in assay [3], in assay [4], in assay [5] and in [6] was “inactive” throughout. The Potency entry in assay [7], in assay [8], in assay [9], in [15], in assay [10] and in [11] was “inactive” in each case. Further, the Potency entry in assay [12], in assay [13] and in [14] was “inactive” throughout.
Regarding `C[N+](C)(C)C`, the Potency entry in assay [1], in [2], in [3], in assay [4], in assay [5] and in [6] was “inactive” throughout. In addition, the Potency result in assay [8], in assay [9], in assay [15], in assay [10], in assay [12] and in assay [13] was “inactive” each time. The Potency entry in [14] is “inactive”. In addition, the Potency result in [11] was “inactive and 49.1 µM (active)”.
In the case of `CC1(C)C(C(=O)OC(C#N)c2cccc(Oc3ccccc3)c2)C1(C)C` (stereo unspecified), the Potency entry in assay [1], in assay [4], in assay [5], in [6], in assay [8] and in assay [9] was “inactive” each time. Moreover, the Potency entry in [15], in assay [10], in assay [12] and in [13] was “inactive” in each case. Further, the Potency entry in assay [2] was “inactive and 48.5 µM (active)”; in assay [3] it was “inactive and 54.4 µM (active)”; in assay [14] it was 48.9 µM (active).
Regarding `C[C@]12CC[C@H]3[C@@H](CCC4=CC(=O)CC[C@@H]43)[C@@H]1CC[C@@H]2O`, the Potency result in assay [1], in assay [4], in assay [5], in assay [6], in assay [8] and in assay [15] was “inactive” in each case. In addition, the Potency entry in assay [12], in assay [13] and in [14] was “inactive” in each case. Besides, the Potency in assay [2] was 26.6 µM (active); in assay [7], 21.1 µM (active) and 13.3 µM (active) and 30.4 µM (active); in [10] it was 1.34 µM [inconclusive] (active) and 268 nM [inconclusive] (active) and 243 nM [inconclusive] (active); in assay [11], 106 nM (active) and 59.6 nM (active) and 108 nM (active).
Consider `CC(C)COC(=O)c1ccccc1C(=O)OCC(C)C`, for which the Potency result in assay [1], in [4], in assay [5], in [6], in assay [7] and in [8] was “inactive” each time. The Potency result in assay [9], in [15], in [12], in [13] and in assay [14] was “inactive” in each case. Moreover, the Potency in assay [2] was 27.3 µM (active); in assay [3], 48.6 µM (active); in assay [10], 13.8 nM [inconclusive] (active) and inactive; in assay [11] it was 21.7 µM (active).
As for `CCN(CC)C(=O)C(C)Oc1cccc2ccccc12` (stereo unspecified), the Potency result in assay [1], in assay [5], in [6], in assay [8], in assay [9] and in assay [15] was “inactive” in each case. Besides, the Potency entry in assay [10], in assay [11] and in assay [13] was “inactive” throughout. The results for the Potency in assay [2], in assay [3] and in assay [14] were 10.9 µM (active), 17.2 µM (active) and 34.4 µM (active), respectively.
On to `Nc1ccc([N+](=O)[O-])cc1N`, for which the Potency result in [1], in [4], in [8] and in [14] was “inactive” in each case. The Potency was 27.3 µM (active) in assay [2]; 13.7 µM (active) and 19.3 µM (active) in [3]; 24.3 µM (active) and 43.3 µM (active) in assay [6]; 48.5 µM (active) and 48.6 µM (active) in [7].
For `CC(C)(C#N)N=NC(C)(C)C#N`, the Potency result in assay [1], in [2], in assay [3], in [4], in assay [5] and in assay [6] was “inactive” throughout. The Potency entry in [9], in assay [15], in assay [10], in assay [11], in [12] and in assay [13] was “inactive” in each case. In addition, the Potency entry in assay [14] was “inactive”.
`CC(C)(O)C#N`: the Potency result in assay [1], in assay [2], in assay [3], in assay [4], in assay [5] and in assay [6] was “inactive” throughout. Also, the Potency entry in assay [15], in [13] and in assay [14] was “inactive” throughout.
Regarding `N#CCCCCC#N`, the Potency entry in assay [1], in assay [2], in [3], in assay [4], in assay [5] and in assay [7] was “inactive” throughout. In addition, the Potency entry in [8], in assay [15], in [13] and in [14] was “inactive” in each case.

The values above are taken from PubChem BioAssay (Tox21).
